Test results as given in PubChem BioAssay (NCATS).
Records with an inconclusive call do not appear. The source made the active and inactive calls. Calls come from the whole dose curve; as a rule, active = well fitted curve in the direction sought with a large enough effect; inconclusive = small, poorly fitted or top-dose-only effect, or another doubt; inactive = no such curve, though single readings can be large or run the other way.

Each molecule was assayed against Protein phosphatase 1D (Homo sapiens) (UniProt O15297) (assay: Rhodamine-PBP qHTS Assay for Modulators of WT P53-Induced Phosphatase 1 (WIP1) (AID 1347425; note: % of control where 0% means no effect)). Conditions: recombinant WIP1, Rhodamine-PBP phosphate fluorescence, real-time; series mostly up to 57.5 µM.
Protein phosphatase 1D (Homo sapiens), sequence (O15297 whole entry, looked up): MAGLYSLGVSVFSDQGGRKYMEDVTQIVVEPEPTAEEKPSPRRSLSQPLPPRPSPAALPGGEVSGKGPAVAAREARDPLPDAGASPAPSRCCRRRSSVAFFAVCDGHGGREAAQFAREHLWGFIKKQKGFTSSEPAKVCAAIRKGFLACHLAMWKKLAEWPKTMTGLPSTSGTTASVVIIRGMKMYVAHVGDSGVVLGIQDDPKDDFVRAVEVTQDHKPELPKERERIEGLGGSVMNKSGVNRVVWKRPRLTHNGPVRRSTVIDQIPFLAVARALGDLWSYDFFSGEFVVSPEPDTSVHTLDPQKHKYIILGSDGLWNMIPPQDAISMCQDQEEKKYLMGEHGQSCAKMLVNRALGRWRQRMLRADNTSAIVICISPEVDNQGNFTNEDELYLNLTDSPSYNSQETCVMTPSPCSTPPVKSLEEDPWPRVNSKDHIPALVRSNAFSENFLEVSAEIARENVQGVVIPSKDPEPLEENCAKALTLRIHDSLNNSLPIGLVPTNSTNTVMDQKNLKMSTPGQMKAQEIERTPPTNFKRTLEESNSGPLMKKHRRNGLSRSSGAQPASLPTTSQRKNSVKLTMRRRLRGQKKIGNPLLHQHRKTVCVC
From the text: Assay Provider (PI): Nathan Coussens Ph.D.
National Center for Advancing Translational Sciences (NCATS), Rockville, MD
National Institute of Health (NIH), Bethesda, Maryland
WT P53-Induced Phosphatase 1 (WIP1) is a member of the magnesium-dependent serine/threonine protein phosphatase (PPM) family and is induced by P53 in response to DNA damage. In several human cancers, the WIP1 protein is overexpressed, which is generally associated with a worse prognosis. Although WIP1 is an attractive therapeutic target, no potent, selective, and bioactive small-molecule modulator with favorable pharmacokinetics has been reported. Phosphatase enzymes are among the most challenging targets for small molecules because of the difficulty of achieving both modulator selectivity and bioavailability. Another major obstacle has been the availability of robust and physiologically relevant phosphatase assays that are suitable for high-throughput screening.
Here, we describe two orthogonal biochemical WIP1 activity assays that utilize phosphopeptides from native WIP1 substrates. We optimized a RapidFire MS assay to quantify the enzymatically dephosphorylated peptide reaction product in a 384-well format. Additionally, a redshifted Rhodamine-PBP fluorescence assay was optimized in a 1,536-well format to enable real-time WIP1 activity measurements through the detection of the orthogonal reaction product, Pi. We validated these two optimized assays by quantitative high-throughput screening against the National Center for Advancing Translational Sciences (NCATS) Pharmaceutical Collection and used secondary assays to confirm and evaluate inhibitors identified in the primary screen.
SEQUENCE No. (e.g., 1, 2, 3, etc.); […] (e.g., Cells, Incubation, Reagent, etc.); VALUE; DESCRIPTION
1; Reagent; 3 uL; WIP1 (6.7 nM), Rh-PBP (13.3 uM), columns 1-48
3; Library Compounds; 23 nL; NCATS Pharmaceutical Collection, column 5-48
4; Control Compounds; DMSO in column 2, GSK2830371 (57.5 uM, final) in 3-fold serial dilutions in column 3, GSK2830371 (1.15 uM, final) in column 4
5; Time; 1 hr; incubation
6; Detection; fluorescence (f0); ViewLux, excitation filter = 525 nm, emission filter = 598 nm
7; Reagent; 1 uL; VEPP-pS-QETFS (40 uM), columns 2-48
8; Detection; fluorescence (f1); ViewLux, excitation filter = 525 nm, emission filter = 598 nm
NOTES (numbers refer to sequence above)
1 & 2; Black medium binding Greiner 1536-well plates (# 789176-F); assay buffer: 50 mM Tris-HCl pH 7.5, 30 mM MgCl2, 1mM TCEP, 0.1 mM EGTA, 75 ug/mL BSA; dispensed with a BioRaptr liquid handler (Beckman Coulter).
3 & 4; Kalypsys pintool (equipped with 1536 pinhead, Wako USA) transfer. Tip wash sequence: DMSO, methanol, 3 sec vacuum dry.
5; Room temperature incubation.
7; VEPPL-pS-QETFS in assay buffer dispensed with a BioRaptr; final reaction conditions: 5 nM WIP1, 10 uM VEPPL-pS-QETFS, 10 uM Rh-PBP, 50 mM Tris-HCl pH 7.5, 30 mM MgCl2, 1 mM TCEP, 0.1 mM EGTA, 75 ug/mL BSA.
8; Measurement taken at 1 min intervals for 11 min. Delta readout = f1 - f0.

Row | Compound | outcome | activity change, negative = inhibition
1 | Nc1ccc(C(=O)Nc2ccccc2N)cc1 | inactive | –
2 | C#C[C@]1(O)CC[C@H]2[C@@H]3CCc4cc(OC5CCCC5)ccc4[C@H]3CC[C@@]21C | inactive | –
3 | N[C@H](Cc1c[nH]c2ccccc12)C(=O)O | inactive | –
4 | Cc1ccccc1C(=O)Nc1ccc(C(=O)N2CCCC(N(C)C)c3ccccc32)cc1 (stereo not given) | inactive | –
5 | CCn1cc(C(=O)O)c(=O)c2cnc(N3CCCC3)nc21 | – | -2.4% [at 11.5 µM] (inactive)
6 | NC[C@H]1O[C@H](O[C@H]2[C@H](O[C@@H]3O[C@H](CO)[C@@H](O)[C@H]3O)C(O)[C@H](N)C[C@@H]2N)[C@H](N)[C@@H](O)[C@@H]1O (stereo not given in full) | – | 17.3% [at 11.5 µM] (inactive)
7 | CC(O)(P(=O)(O)O)P(=O)(O)O | inactive | –
8 | COC(=O)CCc1ccc(OCC(O)CNC(C)C)cc1 (stereo not given) | inactive | –
9 | CCCCOc1ccc(OCCCN2CCOCC2)cc1 | inactive | –
10 | C[C@H](CCC(=O)O)[C@H]1CC[C@H]2[C@@H]3C(=O)C[C@@H]4CC(=O)CC[C@]4(C)[C@H]3CC(=O)[C@]12C | inactive | –
11 | NCCCC[C@H](N[C@@H](CCc1ccccc1)C(=O)O)C(=O)N1CCC[C@H]1C(=O)O | inactive | –
12 | CN1C(CCl)Nc2cc(Cl)c(S(N)(=O)=O)cc2S1(=O)=O (stereo not given) | inactive | –
13 | C[C@@H](CN(C)C)CN1c2ccccc2Sc2ccccc21 | inactive | –
14 | CC(=O)CC(c1ccc([N+](=O)[O-])cc1)c1c(O)c2ccccc2oc1=O (stereo not given) | inactive | –
15 | Cc1cccn2c(=O)c(-c3nnn[nH]3)cnc12 | inactive | –
16 | NC(CO)(CO)CO | inactive | –
17 | O=C(CCCN1CCC(O)(c2ccc(Br)cc2)CC1)c1ccc(F)cc1 | inactive | –
18 | OC[C@H]1O[C@H](O[C@]2(CCl)O[C@H](CCl)[C@@H](O)[C@@H]2O)[C@H](O)[C@@H](O)[C@H]1Cl | inactive | –
19 | CCN1CCCC1=O | inactive | –
20 | CCC(=O)c1c(O)cc(O)cc1O | inactive | –

Row | Compound | outcome | activity change, negative = inhibition
21 | CN(C)CCOc1ccccc1Cc1ccccc1 | inactive | –
22 | O=C1OCCN1/N=C/c1ccc([N+](=O)[O-])o1 | inactive | –
23 | C=C(CC)C(=O)c1ccc(OCC(=O)O)c(Cl)c1Cl | inactive | –
24 | CN(C)CC/C=C1/c2ccccc2COc2ccc(CC(=O)O)cc21 | inactive | –
25 | CCOC(=O)OC(C)OC1=C(C(=O)Nc2ccccn2)N(C)S(=O)(=O)c2ccccc21 (stereo not given) | inactive | –
26 | CC(=O)Oc1ccc(C(=C2CCCCC2)c2ccc(OC(C)=O)cc2)cc1 | inactive | –
27 | CC1(C)O[C@@H]2C[C@H]3[C@@H]4C[C@H](F)C5=CC(=O)C=C[C@]5(C)[C@H]4[C@@H](O)C[C@]3(C)[C@]2(C(=O)CO)O1 | inactive | –
28 | OC[C@H]1O[C@@H](n2cnc3c(=S)nc[nH]c32)[C@H](O)[C@@H]1O | inactive | –
29 | Cc1ccnc(NS(=O)(=O)c2ccc(N)cc2)n1 | inactive | –
30 | CCN1CCC[C@H]1CNC(=O)c1c(OC)ccc(Br)c1OC | inactive | –
31 | OC[C@@H](O)[C@@H](O[C@@H]1O[C@H](CO)[C@H](O)[C@H](O)[C@H]1O)[C@H](O)[C@@H](O)CO | inactive | –
32 | Cc1c(C)n(Cc2ccccc2)c2ccc(C(=O)OCCN(C)C)cc12 | inactive | –
33 | O=C(CCN1CCC(c2ccccc2)C1)c1ccc2c(c1)OCCO2 (stereo not given) | inactive | –
34 | CC(Cc1ccccc1)(NC(=O)CN)c1ccccc1 (stereo not given) | inactive | –
35 | COc1cc2c(cc1OC)C(=O)C(CC1CCN(Cc3ccccc3)CC1)C2 (stereo not given) | inactive | –
36 | O=C1c2ccccc2C(=O)C1c1ccccc1 | inactive | –
37 | COC(=O)C1=C(C)NC(C)=C(C(=O)O[C@@H]2CCCN(Cc3ccccc3)C2)[C@@H]1c1cccc([N+](=O)[O-])c1 | inactive | –
38 | C=CCc1ccc(O)c(OC)c1 | inactive | –
39 | COCc1c(C(C)C)nc(C(C)C)c(/C=C/[C@@H](O)C[C@@H](O)CC(=O)O)c1-c1ccc(F)cc1 | inactive | –
40 | CC(C)N=C(N)/N=C(\N)Nc1ccc(Cl)cc1 | inactive | –
